TexasRed fluor = alters Texas Red total fluorescence, flagging assay interference. TRb/SRC2 Texas Red total fluorescence interference. Potency, µM (top dose mostly 106 µM), for the others: at the top dose fluorescence change, negative = quenching. actives 0.29% (n = 280,000). AID 1479; active means well fitted curve in either direction with a large enough effect; inconclusive means small, poorly fitted or top-dose-only effect
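Flags fluorescent or light-absorbing compounds by total fluorescence, S + 2P, at 555 nm excitation and 632 nm emission. Mixture: 20 nM Texas Red SRC2 peptide, 0.6 uM human TRb LBD, 1 uM T3, 5% DMSO; compound exposure 5 h at ambient temperature.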
Tau FP inhib = tau fibrillization inhibition (FP) | P10636 | K18 P301L tau heparin fibrillization, Alexa594 FP, 6 h | Potency, µM (series often up to 57.7 µM), for the others: at the highest dose activity, negative = inhibition, usual class: inhibitors | actives 0.39% (n = 280,000) | AID 1468; further: nearly all actives have a fitted effect of over 55% in size
Target sequence (P10636 561-689 P618L limits assumed): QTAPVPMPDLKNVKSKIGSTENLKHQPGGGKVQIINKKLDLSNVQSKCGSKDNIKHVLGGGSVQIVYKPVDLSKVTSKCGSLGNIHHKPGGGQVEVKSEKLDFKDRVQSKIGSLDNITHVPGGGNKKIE
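FP of Alexa 594-tau after heparin (20 uM) induction. Substrate: human K18 P301L, 15 uM unlabeled, 0.24 uM labeled. Buffer 100 mM sodium acetate pH 7. 6 hr, 37 C.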
TRb-SRC2 inh = disrupts binding of human TR beta to SRC2; AID 1469; actives 0.065% (n = 280,000); TRbeta-SRC2 peptide binding, fluorescence polarization; receptor liganded with 1 µM T3; Potency, µM (series often up to 106 µM), inactives show at the highest dose activity change, negative = inhibition, actives largely listed as inhibitors;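 further: plate controls were bound peptide for no effect and peptide without receptor for full effect; nearly all actives have a fitted effect of over 50% in size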
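Human TRb ligand-binding domain (0.6 uM) is mixed with 20 nM Texas Red SRC2 peptide and 1 uM T3; after compound addition and 5 hr at ambient temperature, polarization is measured and normalized to unbound and bound controls.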
Tau fibril ThT = inhibitors of human tau fibril formation, thioflavin T binding. recombinant tau K18 P301L, heparin-induced fibrillization, ThT fluorescence. actives 2.1% (n = 270,000). P10636. AID 1460. Potency, µM (top dose mostly 57.4 µM), inactives show top-dose activity, negative = inhibition, hits mostly inhibitors; further: nearly all actives have a fitted effect of over 55% in size
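Using a mix of unlabeled (15 uM) and Alexa 594-labeled (0.24 uM) tau K18 P301L, heparin-triggered fibrillization over 6 hr at 37 C was scored by ThT fluorescence.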
Tau fluor counter = counter-screen for tau fibril formation inhibitors. actives 0.93% (n = 280,000). tau K18 P301L (four-repeat tau fragment) Alexa594 fluorescence, heparin fibrillization. Potency, µM (highest dose often 57.7 µM), inactives show top-dose activity change, negative = decrease. AID 1463; further: nearly all actives have a fitted effect of over 55% in size
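Human K18 P301L tau (15 uM unlabeled plus 0.24 uM Alexa 594-labeled, final) in 100 mM sodium acetate pH 7 was mixed with compound and 20 uM heparin and incubated 6 hr at 37 C.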
An asterisk follows results filed as active; ? = inconclusive; / = no result shown; [ ] = remark or other dose. Rows were chosen to be rich in hits. Some 3.1% of all compounds tested hit in one or more screens of this group. Unless noted, the call rests on the fitted dose curve; in most records, active means well fitted curve in the direction sought with a large enough effect; inconclusive means small, poorly fitted or top-dose-only effect, or another doubt; inactive means no such curve, though single readings can be large; an effect the other way counts as inactive or inconclusive. Unless noted, on the % scale 0 is the no-effect control and ±100 the full control effect; potency means the concentration at half of the fitted maximal effect.

SMILES	TexasRed fluor	Tau FP inhib	TRb-SRC2 inh	Tau fibril ThT	Tau fluor counter
COc1ccc(O[C@H]2C=C[C@@H](c3ccccc3)O[C@H]2COC(=O)NCc2cccc3ccccc23)cc1	?	?	-12.1%[11.2 µM]	-19.6%[11.5 µM]	-25.0%[11.6 µM]
NNC(=S)Nc1ccc(S(=O)(=O)N2CCOCC2)cc1	-1.1%	16.3%	-3.0%	?	?
Cc1ccc(C2=NN=C(NC(=O)CSc3nnc4c5ccccc5n(C)c4n3)SC2)cc1	-4.9%	?	4.1%	2.82µM*	-21.8%
O=C(N/N=C/C(Cl)=C/c1ccc([N+](=O)[O-])cc1)C(=O)Nc1cccc(C(=O)O)c1	-5.3%	-7.1%	-1.2%	3.55µM*	?
O=S(=O)(Nc1nc2ccccc2nc1Nc1ccc2c(c1)OCCO2)c1cccs1	-18.8%	14.7%	0.3%	12.6µM*	?
Cc1ccc(N2CC(NC(=O)/C=C\c3ccc4c(c3)OCO4)CC2=O)cc1C (stereo unspecified)	-0.1%	0.9%	9.5%	-15.9%	-20.4%
O=C(O)CC/C(=N\Nc1ccc(S(=O)(=O)N2CCCC2)cc1[N+](=O)[O-])c1cccs1	-7.7%	7.9%	-7.1%	31.6µM*	-17.3%
O=C1C(NS(=O)(=O)c2cccs2)=C(N2CCOCC2)C(=O)c2ccccc21	-2.5%	?	-2.8%	15.8µM*	?
CCOc1c(Br)cc(C2C=C(C(=O)O)Nc3ncnn32)cc1OC (stereo unspecified)	-1.4%	3.2%	-9.3%	-17.5%	-9.7%
N#CC(C#N)=C(N)/C(C#N)=C/c1cc(O)c(O)c(O)c1	-11.4%	?	-2.1%	11.2µM*	?
CCN(CC)c1cc(C)c2cc(NC(=O)/C=C/c3ccccc3Cl)ccc2n1	-2.3%	9.1%	10.7%	3.55µM*	7.94µM*[quencher]
CC(=O)N1c2ccc(S(=O)(=O)N3CCN(c4ccc(C)cc4C)CC3)cc2CC1C (stereo unspecified)	5.4%	5.1%	-1.9%	-3.1%	-10.8%
CCOC(=O)c1ccc(N2N=C(C)/C(=C/C=C/c3ccco3)C2=O)cc1	-28.9%	?	5.1%	3.16µM*	?
C/C(=N\Nc1nc2ccccc2s1)c1ccc2c(c1)OCO2	-2.7%[53 µM]	-0.5%	-1.5%[53 µM]	?	?
Cc1cc2c(cc1C)CSC(c1ccc3ccccc3c1O)SC2	-3.1%	-1.6%	2.7%	-18.0%	?
N#C/C(=N\Nc1cccc([N+](=O)[O-])c1)C(=O)c1ccc(Br)cc1	-10.0%	13.7%	-1.6%	10µM*	?
Cc1nc(N)sc1N=Nc1ccc(Br)cc1	-9.8%	8.3%	-2.6%	3.98µM*	15.8µM*[quencher]
COc1cc(CNc2ccc(N3CCN(C(C)=O)CC3)cc2)ccc1OCc1ccccc1	0.5%[53 µM]	-14.7%	2.2%[53 µM]	3.98µM*	?
Cc1ccc(NC(=O)CCC(=O)N/N=C/c2ccc([N+](=O)[O-])o2)cc1C	-2.3%	-3.8%	1.6%	/	-11.6%
COc1ccc(N2CSC3=C(C#N)C(c4ccc(OC)c(OC)c4)CC(=O)N3C2)c(OC)c1 (stereo unspecified)	1.6%	15.8µM*	1.2%	7.94µM*	?
CCCN1C(=O)/C(=C\C=C2\N(CC)c3ccccc3C2(C)C)SC1=S	-1.9%	-15.0%	1.5%	?	-6.5%
Cc1ccc(NS(=O)(=O)c2ccc3nc(-c4ccccc4)[nH]c3c2)c(Cl)c1	-0.2%	14.1µM*	3.5%	12.0%	?
CCOC(=O)c1cccc(NC(=O)C2CCN(S(=O)(=O)c3ccc4c(c3)oc(=O)n4C)CC2)c1	-4.9%	-14.4%	1.3%	6.2%	?
O=C(NC1=NCCS1)c1cc(-c2ccc(-c3ccccc3)cc2)nc2ccccc12	3.1%	28.2µM*	8.4%	-4.9%	-23.2%
O=S(=O)(Nc1cccc(-c2ccc(N3CCCCC3)nn2)c1)c1ccc(F)cc1F	-7.4%	8.6%	2.9%	?	-23.6%
Cc1ccc(N2CC(NC(=O)c3cccc(Cl)c3)CC2=O)cc1C (stereo unspecified)	1.3%	2.5%	4.0%	-2.8%	-9.4%
N#Cc1cc(Oc2cccc3cccnc23)c(-n2nnc3ccccc32)cc1C#N	-3.3%	-4.2%	6.5%	-11.2%	15.8µM*[quencher]
Fc1cccc(NC(=S)NCCc2ccccc2)c1	-1.6%	?	-7.9%	-9.1%	?
Cn1nc(C(=O)Nc2cccc(C(F)(F)F)c2)c2c1-c1ccccc1S(=O)(=O)C2	7.2%	2.8%	-1.3%	8.2%	3.7%
N#C/C(=C\c1ccc(-c2ccccc2Cl)o1)C(=O)Nc1nc2ccccc2s1	-1.3%	13.3%	-1.6%	3.55µM*	-5.4%

Assay outcomes as filed in PubChem BioAssay.
